ChEMBL document CHEMBL4513216, “Probing the Open Global Health Chemical Diversity Library for Multistage-Active Starting Points for Next-Generation Antimalarials” (ACS Infect Dis, 2020)
Screen size: about 69,000 compounds; about 8,600 (12%) showed an effect of 50% or more. The entries come from a sample that favours strong results as a whole.

These compounds were tested on Plasmodium berghei (assay: Screen against P. berghei liver stage (PbLuc), transformed with Luciferase, at 10uM). Settings: tested at 10 uM.
Assay type: functional, HepG2

Structure (SMILES) | INHIBITION
CCc1nc(CN(C)C2CCN(CCc3cccs3)C2)no1 (stereo unspecified) | -79.1%
CN(Cc1ccccc1)CC(O)Cn1cnc2c(Cl)cc(Cl)cc2c1=O (stereo unspecified) | 27.433%
CNC(=O)c1ccc(C(=O)N2CCCC2c2cnn(C)c2)cn1 (stereo unspecified) | 59.4%
CCn1nc(C)c(NC(=O)c2cc(NC(=O)C3CC3)n(C)n2)c1C | 29.7%
COCCN1CCCC12CCN(C(=O)CC1CCCC1)CC2 | 32.4%
O=C(c1ccco1)N1CCC(n2nc(-c3ccco3)ccc2=O)CC1 | -8.12%
COc1ccc(CNCC(O)c2cccc(O)c2)cc1Br (stereo unspecified) | 14.5%
CN(CC(=O)N(C)C1CC1)C1CCN(c2ccc(Cl)cc2)CC1 | 29%
Cc1ccc(C(=O)N2C[C@H]3CCC[C@@]3(COCC3CCOCC3)C2)o1 | 62.5%
CNC(=O)N1CCCCC1CCNS(C)(=O)=O (stereo unspecified) | -2.48%
O=C(c1ccn(-c2cccc(Cl)c2)n1)N1CCN(CCO)CC1 | -12.2%
Cc1nc(N2CCCC2)ccc1NCc1ccccn1 | 42.3%
Cc1nnc(NC(=O)C2CSCN2C(=O)C2CCCC2)s1 (stereo unspecified) | 25.4%
Cc1nc(C2CCCN(C(=O)c3cc(C(C)(C)C)on3)C2)no1 (stereo unspecified) | -21.8%
O=C(C1CCC1)N1CCO[C@H]2[C@H](OCCCn3cccn3)CC[C@@H]21 | -47.8%
CCOCC1CC2(CCN(C(=O)c3cscn3)CC2)CO1 (stereo unspecified) | 9.63%
Cc1nc(CCC(N)=O)cc(C2CCNCC2)n1 | -10.8%
CN(Cc1cnc(N)nc1)C(=O)C1CCN(C(=O)C2CCCC2)CC1 | 44.3%
CN(C)CCN1CCC2(CCN(C(=O)c3cccnc3)CC2)C1=O | -23.3%
CCc1nccn1CC(=O)Nc1cccc(C(=O)OC)c1 | -10.9%
O=C([C@H]1C[C@@H]2CCN(c3cccc(F)c3)C[C@H]2O1)N1CCCC1 | 89.5%
Cn1ccnc1C(=O)N1CCC2(CC1)CC(Oc1cccnc1)CO2 (stereo unspecified) | 32.4%
CC(C)(C)CC(=O)NCCn1ccc(-c2ccncc2)n1 | -4.99%

Structure (SMILES) | INHIBITION
CN(C)CCCn1cnc2cc(NC(=O)c3n[nH]c4c3CCC4)ccc21 | 10.1%
O=C(C1CC(F)(F)C1)N1C[C@@H]2CN(Cc3ccsc3)CCO[C@@H]2C1 | 41.6%
CN1CCN(c2cc(CNC(=O)c3cccnc3O)ccn2)CC1 | 18.36%
O=C(Cc1ccccn1)N1CCc2ncnc(N3CCCC3)c2CC1 | -10.3%
CN1CCc2nc(C3CCCCN3Cc3ccccc3Cl)ncc2C1 (stereo unspecified) | 13.5%
CCS(=O)(=O)NCc1nc(C)cc(N2CCOCC2)n1 | 65.2%
Cc1cccc(OCCC(=O)NC(C)c2nnc3n2CCC3)c1 (stereo unspecified) | 26.4%
Cc1ncc(-c2ccnc(N3CCCCC3)n2)c(=O)[nH]1 | 28.6%
Cc1cccc(CN2CCC3(CCCN(C(=O)NC(C)C)C3)C2=O)n1 (stereo unspecified) | 8.67%
COC(C)c1cccc(NC(=O)N(CCC#N)Cc2ccccn2)c1 (stereo unspecified) | 27.8%
Cc1nn(C)cc1S(=O)(=O)N[C@@H]1CCC[C@@H](n2ccnc2)[C@@H]1O | 7.19%
CCc1ccc(S(=O)(=O)Nc2ccncc2)s1 | -6.4%
COc1ccc(OC2CCN(C(=O)[C@@H](N)Cc3c[nH]cn3)CC2)cc1 | 23.3%
O=C(O)[C@@H]1CCN(C(=O)c2cscn2)[C@@H]1c1ccc(F)cc1 | -35.5%
Cc1ccccc1-c1noc(CN2CC(n3cccn3)C2)n1 | -33.7%
Cc1c[nH]c(CN2CCCCC2CCn2ccnc2C)c(C)c1=O (stereo unspecified) | 53.9%
NC(=O)COc1cccc(C(=O)NCc2ccc(Cl)s2)c1 | 3.03%
COc1ccccc1CN1C(=O)O[C@@H]2CN(S(=O)(=O)N(C)C)C[C@@H]21 | 7.97%
O=C(N1CCC(Oc2ccncc2)C1)C1(c2cccc(F)c2)CC1 (stereo unspecified) | 25.1%
c1ccc(-c2cc(CN3C[C@H]4CC[C@H]3C4)on2)cc1 | -0.27%
CS(=O)(=O)Nc1ccn(Cc2cccc(Cl)c2)n1 | 22.6%
COCCCNS(=O)(=O)c1ccc2c(c1)NC(=O)C(C)O2 (stereo unspecified) | -35.5%
COCC(=O)N1CCC2(CC1)CN(c1ccsc1)C(=O)CO2 | 64.9%

Structure (SMILES) | INHIBITION
CCO[C@@H]1CC[C@H]2[C@H]1OCCN2C(=O)c1nn(C)c2ccccc12 | 22.6%
CC(C)(C)CN[C@@H]1CO[C@H](CNC(=O)C2CCCC2)[C@H]1O | 51%
CCS(=O)(=O)N1CCc2c(COCc3ccncc3)cncc2C1 | 66.6%
CC(C)CN1CCC(c2nc3ccc(NC(C)C)cn3n2)CC1 | 30.3%
CCn1nc(C)c(CN(CCOC)Cc2ccccn2)c1C | 4.12%
Cc1ccc(NC(=O)Nc2c(O)c3ccccc3oc2=O)cc1 | 41.6%
CCn1cnnc1C1CCN(C(=O)c2c(C)oc(C)c2C)CC1 | 46.7%
CCc1ccccc1CN1CCn2nc(CNC(C)=O)cc2C1 | 22%
O=C(NCCc1cccs1)NC1CCN(c2ncccn2)CC1 | -89%
CC(C)(C)n1cc(C2=CCN(CCN3CCCCCC3)CC2)cn1 | 0.734%
COc1cc(CN2CCC3(CC(Nc4ccncn4)C3)C2)cc(OC)c1 (stereo unspecified) | 44.1%
CC(C)C1=NOC2(CCN(S(C)(=O)=O)CC2)C1 | -35.4%
CCc1csc(C2CCCN(C(=O)c3ccncc3)C2)n1 (stereo unspecified) | 6.1%
O=C(NCc1nc2cc(F)ccc2[nH]1)c1ccc[nH]1 | -7.16%
CCN1CCN(C(C)CNC(=O)Nc2cnn(CC)c2)CC1 (stereo unspecified) | 44.1%
CCS(=O)(=O)c1ncc(CN2CCCC2)n1CCc1ccccc1 | 13%
CNC(=O)c1ccc(C(=O)N2CCCC2c2c(C)nn(C)c2C)cn1 (stereo unspecified) | 31.2%
COCCN1CCOCC2(CCN(c3cnccn3)CC2)C1 | 29.4%
COc1cc(C(=O)NS(=O)(=O)c2cccc(C#N)c2)cc(OC)c1C | 22.3%
Cc1cncc(NC(=O)c2ccc(CN3CCCC(C(N)=O)C3)cc2)c1 (stereo unspecified) | 23%
COc1ccccc1CN(Cc1cccc(C)c1)C(=O)[C@@H](N)CC(=O)O | 11.8%
COCCCNc1c(-c2ccc(Cl)cc2)c(=O)c1=O | 60.8%
COc1c(CNC2CCOc3c(F)cccc32)c(C)nn1C (stereo unspecified) | 20%

Structure (SMILES) | INHIBITION
CS(=O)(=O)NCc1cn2c(n1)CN(C(=O)c1ccc[nH]1)CC2 | 27.3%
Cn1ncc2c(N3CC(N4CCCCC4)C3)nc(-c3ccncc3)nc21 | 22.6%
Cc1cc(Nc2nc(C)cc(C)n2)cc(C2CCCN2)n1 (stereo unspecified) | 49.2%
Cc1cc(C)n(CC2CN(CC(=O)NC3CCCC3)CCO2)n1 (stereo unspecified) | 0.706%
CSCCC1c2nc[nH]c2CCN1Cc1[nH]c2ccc(F)cc2c1C (stereo unspecified) | 17.9%
CNc1snc(C)c1C(=O)N1CCCC(n2ccnc2C)C1 (stereo unspecified) | 37.9%
O=C(c1cccs1)N1CCC2(C1)c1ccccc1S(=O)(=O)N2CC1CC1 (stereo unspecified) | 51.2%
OCCN1CCN(Cc2cnc3c(-c4ccccc4)cnn3c2)CC1 | 44.8%
Cc1cc(C(=O)N2CCc3nc(C4CCCN4)ncc3C2)cs1 (stereo unspecified) | -16.5%
O=C(CCC(=O)N1CCCC1c1ccsc1)N1CCOCC1 (stereo unspecified) | 7.24%
CCn1cc2c(n1)CN(Cc1ccncc1)CC2COCC1CC1 (stereo unspecified) | 40.9%
Cc1csc(CN2CC[C@H]3O[C@H](C(=O)Nc4cccnc4)CC[C@H]32)n1 | 81.5%
COc1ccccc1OCCc1nnc(NC(=O)C2CC23CCC3)s1 (stereo unspecified) | 31.97%
CC(C(=O)NCc1cccs1)N1CCN(Cc2nccn2C)CC1 (stereo unspecified) | 46.4%
C[C@@H]1CN(C(=O)CCCN2CCCC2)CC[C@@]1(O)C1CCOCC1 | 10.6%
COc1ccc(C(=O)N2CCC(Oc3ccccc3)(C(=O)O)CC2)o1 | 50.1%
CCc1cc(NC2CCN(CC(N)=O)CC2)nc(N2CCCCC2)n1 | 51.5%
O=C(O)c1cccnc1CN(Cc1ccsc1)C1CC1 | 87.5%
CC(C)c1cc(C(=O)N2CCCN(Cc3ccccc3)CC2)n[nH]1 | 48.4%
CCOc1ccccc1C(C(=O)O)N(C)Cc1nnc(C)o1 (stereo unspecified) | -0.614%
COCc1cc(NCC(F)(F)F)n2nccc2n1 | 7.24%
Cc1ccc(C(=O)N2CCC3(CCC(=O)N(CC(N)=O)C3)CC2)cc1 | 36.8%
c1ccc2sc(CN3CCOC(Cn4cccn4)C3)nc2c1 (stereo unspecified) | 72.4%

Structure (SMILES) | INHIBITION
C=C(Cl)CN(C)C1CCN(CCc2ccccn2)CC1 | 35.9%
O=C(NCC1CC1)c1cc2c(s1)CCN2c1ncccn1 | 75.6%
COc1cccc(N2CCN(C(=O)CN(C)c3cnccn3)CC2)c1 | 35.4%
CNC(C)Cc1ccccc1Sc1ccc(O)cc1 (stereo unspecified) | -2.39%
COc1ccc(C(=O)NCC2CCCN(C3CCOCC3)C2)c(O)c1 (stereo unspecified) | 57.4%
CC(NC(=O)N1CCNC(=O)CC1)c1ccc(C(F)(F)F)cc1 (stereo unspecified) | 48.2%
Cc1c(C(=O)N2CCOCC2)nnn1-c1ccc2ncccc2c1 | -29.7%
Cn1cc(-c2nnn3c2COC(CNCC2CCOCC2)C3)cn1 (stereo unspecified) | 5.67%
CCCc1nc(CN(CC)Cc2ccc(S(C)(=O)=O)cc2)no1 | -21.9%
O=C(Nc1cc(C(F)(F)F)c[nH]c1=O)C1CCCCN1 (stereo unspecified) | -5.51%
Cc1cn(-c2ccccc2)nc1NS(=O)(=O)c1ccc(C(=O)O)cc1F | -20%
CSCCc1ccc(NC(=O)NCc2ccnc(N(C)C)c2)cc1 | 72.85%
COCC(C)N(C)C(=O)CCc1c(C)nc2c(C#N)cnn2c1C (stereo unspecified) | 63.8%
CN(CCOc1cccc(F)c1)Cc1nc2c(cnn2C)c(=O)[nH]1 | 55.2%
COc1ccc(-n2ncc(C(C)NC3CCSCC3)c2C)cc1 (stereo unspecified) | 53.8%
O=C(NCCCn1nc2ccccn2c1=O)NCc1ccccc1 | -9.76%
Cn1c(C2CCCN2C(=O)CN2CSCC2=O)nc2ccccc21 (stereo unspecified) | 59.3%
O=C1[C@@H]2CN(C3CCOCC3)C[C@H]2CCN1CC1CC1 | 3.81%
Cc1noc(C)c1CN(C)C(=O)NC1CCOCC1 | 22.95%
